Experimental data from PubChem BioAssay AID504339 (National Center for Advancing Translational Sciences (NCATS), 2011).
About 17,000 (4.4%) of roughly 390,000 compounds were called active. Inconclusive results (about 8%) are left out. What follows is part of a selection rich in actives, with near analogues and random picks from the rest. Values without a mark were called inactive. The call rests on the fitted dose curve; in most records, active means well fitted inhibition curve with a large enough effect; inconclusive means small, poorly fitted or top-dose-only effect; inactive means no such curve, though single readings can be large or run the other way.

molecular target: Lysine-specific demethylase 4A (Homo sapiens) (UniProt O75164); assay: qHTS Assay for Inhibitors of JMJD2A-Tudor Domain; conditions: AlphaScreen JMJD2A-Tudor / H3K4me3 peptide binding; series mostly up to 114 µM; activity change, negative = inhibition: at the top concentration; further: nearly all actives have a fitted effect of over 50% in size
From the text: JMJD2A is a jumonji-domain-containing lysine demethylase that uses Fe(II) together with 2-OG to effect oxidative demethylation of histones. Methylation is one of many […] modification that affect epigenetic transcription. […] It is proposed that the functions of JmjD2A binding to the histones, is to maintain marks after they are installed and to spread the modifications by […], establishing a self-propagating cycle for rapid methylation over a large area of chromatin. […] Thus, small molecule targeting of the JMJD2A-tudor domain interaction with its target methylhistone mark is expected to enable sophisticated experiments probing the fine regulatory pathways leading to selective demethylation of a given methyllysine locus based on the methylation state of adjacent histone marks. A quantitative high throughput AlphaScreen has been developed to identify small molecule inhibitors based on a protocol published by NCGC and SGC [4].
Although AlphaScreen has significant advantages with its utility in a variety of epigenetic target assays, the primary screening data provided in this deposition should be used with caution due to the prevalence of screening artifacts. The top compound concentration tested was high (>100uM) in this assay, which increases number of actives and potential artifacts. An AlphaScreen counterscreen is highly recommended to be run against any putative actives to eliminate non-specific artifacts. Alternatively, one can use other AlphaScreen assays in PubChem to filter out promiscuous hits.
[1] Lee, J. et al. Distinct binding modes specify the recognition of methylated histone H3K4 and H4K20 by JMJD2A-tudor. Nat Struct Mol Biol. 15(1); 109-11. 2008. PMID: 18084306
[2] Yasgar, et al. Compound Management for Quantitative High-Throughput Screening. JALA. 2008 Apr;13(2):79-89. PMID: 18496600
[3] Inglese, et al. Quantitative high-throughput screening: a titration-based approach that efficiently identifies biological activities in large chemical libraries. Proc Natl Acad Sci. 1;103(31):11473-8. 2006. PMID: 16864780
[4] Quinn et al. A homogeneous method for investigation of methyl-dependent protein-protein interactions in epigenetics. Nucleic Acids Res., 38(2):e11. 2010. PMID: […]
[5] Baell,Holloway. New substructure filters for removal of pan assay interference compounds (PAINS) from screening libraries and for their exclusion in bioassays. J Med Chem. 53(7):2719-40. 2010. PMID: 20131845
NIH Molecular Libraries Probe Production Network [MLPCN]
NIH Chemical Genomics Center [NCGC]
Structural Genomics Consortium (SGC)
To each well of a 1,536w plate, 2ul of JMJD2A-Tudor (final 100nM) and 1ul biotinylated histone peptide methylated at Lys4 [b-H3(1-18)K4me3] (final 50nM) were added in 1x PBS buffer, pH 7.4, containing 0.01% Tween-20, using a nanoliter dispenser. Formation of a protein-peptide complex proceeded at room temperature for 30 min. A Kalypsys pin-tool transferred 23nl of library compound solution in DMSO to each well. Following a 30 min incubation of the protein-peptide complex with compounds at room temperature, a mixture of 40 µg/mL each streptavidin-coated donor and nickel chelate acceptor AlphaScreen beads (final 10 µg/mL) was added in a 1ul dispense for a final volume of 4ul, followed by a brief centrifugation (1000 rpm, 1 min). Plates were incubated protected from the light for 20 min at room temperature. Microplates were then read on an EnVision multilabel plate reader using the 1,536 plate HTS AlphaScreen aperture (excitation time 80 ms, measurement time 240 ms).
On the % scale 0 is the no-effect control and ±100 the full control effect; potency means the concentration at half of the fitted maximal effect.

Sequence of Lysine-specific demethylase 4A (Homo sapiens) (O75164 whole entry, looked up, the tested form may be a part): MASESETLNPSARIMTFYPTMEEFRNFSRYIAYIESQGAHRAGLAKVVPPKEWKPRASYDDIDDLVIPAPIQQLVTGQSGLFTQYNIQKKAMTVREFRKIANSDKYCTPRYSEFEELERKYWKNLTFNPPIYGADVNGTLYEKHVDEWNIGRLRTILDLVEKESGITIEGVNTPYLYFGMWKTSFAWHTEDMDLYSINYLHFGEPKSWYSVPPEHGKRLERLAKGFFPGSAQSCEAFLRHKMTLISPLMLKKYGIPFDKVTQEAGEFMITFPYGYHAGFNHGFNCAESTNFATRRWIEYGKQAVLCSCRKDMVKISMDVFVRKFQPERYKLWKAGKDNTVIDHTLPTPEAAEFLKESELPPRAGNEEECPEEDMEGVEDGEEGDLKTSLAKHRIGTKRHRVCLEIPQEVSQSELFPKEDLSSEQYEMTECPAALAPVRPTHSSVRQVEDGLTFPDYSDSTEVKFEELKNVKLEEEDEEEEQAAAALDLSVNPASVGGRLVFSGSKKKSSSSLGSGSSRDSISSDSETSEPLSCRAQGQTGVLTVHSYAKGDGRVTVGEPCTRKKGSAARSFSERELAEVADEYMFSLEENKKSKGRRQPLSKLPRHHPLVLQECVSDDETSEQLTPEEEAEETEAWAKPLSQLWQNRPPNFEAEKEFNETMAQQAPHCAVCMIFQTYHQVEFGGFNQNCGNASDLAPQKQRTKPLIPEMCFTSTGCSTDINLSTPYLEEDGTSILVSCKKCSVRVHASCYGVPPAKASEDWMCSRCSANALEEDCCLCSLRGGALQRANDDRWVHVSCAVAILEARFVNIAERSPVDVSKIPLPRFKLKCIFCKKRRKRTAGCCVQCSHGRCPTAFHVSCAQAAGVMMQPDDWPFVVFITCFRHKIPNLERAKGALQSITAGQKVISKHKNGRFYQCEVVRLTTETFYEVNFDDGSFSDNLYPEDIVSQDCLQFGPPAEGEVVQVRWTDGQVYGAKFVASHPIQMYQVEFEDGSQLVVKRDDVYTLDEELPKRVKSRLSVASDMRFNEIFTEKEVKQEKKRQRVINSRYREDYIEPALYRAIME

| SMILES | Potency | activity change, negative = inhibition |
| --- | --- | --- |
| CCOc1cc(CNC(=O)c2sc3ncnc(N(C)C4CCCCC4)c3c2C)ccc1OC | – | -26% |
| C/C=C(/C)C(=O)Nc1cccc(C2=NOC3(C2)C[C@@H](C(N)=O)N(C(=O)C2(C)CC2)C3)c1 (some centres undefined) | – | -9.09% |
| C/C(CC(=O)NC(C)c1ccccc1)=N\NC(N)=S (centres undefined) | 31.6 µM (active) | – |
| O=C(Nc1nc2c(s1)CCCC2)c1ccccc1F | – | -14.9% |
| O=C(O)c1ccccc1N=N/C(=N/Nc1cc(S(=O)(=O)O)ccc1O)c1ccccc1 | 12.6 µM (active) | – |
| CCCCOC(=O)CSc1ncnc2sc3c(c12)CCC(C)C3 (centres undefined) | – | 67.1% |
| Cc1cc(=O)c2cc(C(=O)Nc3cccc(C)c3C)ccc2[nH]1 | – | -3.31% |
| C#CCOCCOCCOCCNc1nc(N2CCN(C(=O)C([C@@H](C)CC)n3cc(C(N)COC(=O)C(F)(F)F)nn3)CC2)nc(N2CCN(C(=O)[C@H](CCCCN)n3cc(C(N)CC(C)C)nn3)CC2)n1 (some centres undefined) | 56.2 µM (active) | – |
| Cc1cc(NC(=O)CCN2CCN(Cc3ccccc3)CC2)ccc1Br | – | -31.5% |
| Cc1cc(-c2ccc(C)c(S(=O)(=O)N3c4ccccc4CC3C)c2)on1 (centres undefined) | – | 11.7% |
| COc1ccc(OC)c(NC(=O)C2CCN(S(=O)(=O)c3ccc(C)cc3)CC2)c1 | – | -13.8% |
| CC(C)(C)OC(=O)N1CCC(c2c(C(=O)N3CCc4ccccc4C3)cnn2-c2ccc(F)cc2)CC1 | – | -18.4% |
| O=C(NC1=CC(=O)c2ccccc2C1=O)c1ccccc1 | 20 µM (active) | – |
| Cc1cccc(CNC(=O)c2cnc3sc(N4CCCCC4)nn3c2=O)c1 | – | -12.3% |
| c1ccc2c(CNn3cnnc3)cccc2c1 | – | 0% [at 11.4 µM] |
| COC(=O)c1cc2occc2n1Cc1nc(-c2ccc(C)cc2)oc1C | – | -13.8% |
| Cc1ccc2oc(C(=O)Nc3ccc(S(=O)(=O)N4CCCCCC4)cc3)cc(=O)c2c1 | – | -14.2% |
| COc1cc(N2CCCC2)c(OC)cc1/C=C(/C#N)c1cccc(Br)c1 | 17.8 µM (active) | – |
| CCCn1c2ccccc2c2cnn(CC(=O)N(CC)c3cc(C)ccc3C)c(=O)c21 | – | -20.1% |
| Cc1ccccc1C(=O)N1CCN(c2ccc(NC(=O)c3cccs3)cc2)CC1 | – | -29.7% |
| CCOc1ccc(-n2c(SCC(=O)NCc3ccccc3)nc3n[nH]c(C)c3c2=N)cc1 | – | -6.09% |
| CCOC(=O)c1c(N)n(-c2cccc(C)c2C)c2nc3ccccc3nc12 | – | -12.1% |
| Cc1ccc(-c2nnc3c4ccccc4c(C)nn23)cc1NC(=O)c1cccc(Br)c1 | – | -3.78% |
| COc1ccc(C/C(C)=N/NC(=O)c2cc(C)oc2C)cc1 | – | -18.9% |
| O=S(=O)(O)c1cc2onnc2c2ccccc12 | 50.1 µM (active) | – |

| SMILES | Potency | activity change, negative = inhibition |
| --- | --- | --- |
| COc1ccc(S(=O)(=O)NCC(c2ccc(C)cc2)N2CCN(C)CC2)cc1OC (centres undefined) | – | -5.52% |
| O=S(=O)(NCCc1ccncc1)c1ccccc1 | – | -7.32% |
| CCc1ccc(S(=O)(=O)n2ccnc2)cc1 | – | -16.2% |
| Cc1cc2c(cc3c(SCc4nc(-c5ccccc5)oc4C)nnc(C)n32)o1 | – | -10.6% |
| COc1ccc(/C=C(\C#N)C(=O)NCCCn2ccnc2)cc1 | – | -9.72% |
| COc1cc(/C=N/Nc2ccc(C)cc2)cc(Br)c1O | 50.1 µM (active) | – |
| C/C(=N/NC(=O)c1ccn(C)n1)c1ccncc1 | – | -9.58% |
| CO/N=C(\N)c1ccc([N+](=O)[O-])cc1 | inactive | – |
| Cc1c(C(=O)Nc2cccc(Cl)c2)oc2ccc(S(=O)(=O)N3CCOCC3)cc12 | – | -11.9% |
| O=C(CSc1ncc(CO)n1Cc1ccc(Cl)cc1)NCc1ccc(F)cc1 | – | -18.5% |
| CC(=O)c1ccc(N2CCN(C3C(=O)c4ccccc4N3C(C)=O)CC2)cc1 (centres undefined) | – | -15.3% |
| COc1ccc(CCn2c3c(c(=O)[nH]c2=S)CN(C(C)C)CN3)cc1OC | – | -21.8% |
| O=C(CN1C(=O)S/C(=C\c2ccccc2F)C1=O)NCCCn1ccnc1 | – | -14.5% |
| Cc1cc(C(F)(F)F)nc(SCC(=O)Nc2nccs2)n1 | – | -8.22% |
| CCOC(=O)C1(CCOc2ccccc2)CCN(Cc2cc(OC)cc(OC)c2)CC1 | – | -11.6% |
| Cc1c(Cl)cccc1NC(=O)C1CCCN(C(=O)c2cnn(-c3ccccc3)c2-n2cccc2)C1 (centres undefined) | – | -23.2% |
| CCc1cc2c(cc(C(=O)OC)n2Cc2nc(-c3ccc(C)cc3)oc2C)s1 | – | -12.4% |
| COc1cc(CNCc2ccc(OC)c3ccccc23)cc(OC)c1OC | 25.1 µM (active) | – |
| O=C(NCc1ccccc1Cl)C1=Cc2cc(Br)ccc2OC1 | – | 1.6% |
| O=C(Cn1ncc2c3ccccc3n(Cc3ccccc3)c2c1=O)NC1CCCCCC1 | – | -9.73% |
| Cc1onc(-c2ccccc2Cl)c1C(=O)N(Cc1ccc(N(C)C)cc1)C(C)C | 39.8 µM (active) | – |
| COc1ccc(CNC(=O)c2ccc3c(O)c(S(=O)(=O)c4ccccc4)c(=O)[nH]c3c2)cc1 | – | -14.7% |
| CCC(=O)N1CCc2cc(Br)cc(S(=O)(=O)NCc3ccc(Cl)cc3)c21 | – | -21.2% |
| CC(=O)N1CCCc2ccc(NS(=O)(=O)c3ccc(F)cc3F)cc21 | – | -0.993% |
